MPTP block – permeability transition pore inhibition; isolated mouse mitochondria, Ca2+ swelling absorbance, 30 min; inhibition, % at 10 µM; 1.4% of 360,000 active;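 active = inhibition of 50% or more, scaled per plate between neutral and stimulator controls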;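 note: 0% = DMSO wells given calcium and 100% = 1 mM EGTA wells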
ADAM10 inh – inhibits human ADAM10 | O14672 | recombinant ADAM10, EDANS/DABCYL FRET peptide cleavage, 3 h | inhibition, % at 7 µM | 0.62% of 370,000 active;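 active = inhibition above a per-campaign cutoff equal to the mean of compounds falling between control-based bounds plus 3 SD, cut at about 20% in these data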;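 note: 0% = DMSO wells while the 100% control is not disclosed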
rCAG RNA binder – r(CAG) repeat RNA binding. TO-PRO-1 dye displacement fluorescence. inhibition, % at 3 µM. 1.3% of 370,000 active;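 active = inhibition above the plate cutoff, the mean of all test compounds on that plate plus 3 SD, cut at about 35% in these data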;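 note: 0% = DMSO alone and 100% = 100 µM mitoxantrone as full dye displacement; higher means more dye released from RNA so lower well fluorescence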
KLK7 zymogen act – activators of human kallikrein-7 zymogen; purified proKLK7, EDANS-DABCYL substrate fluorescence; 100% is mature enzyme control, 0% vehicle; activation, % at 7 µM; 0.9% of 370,000 active;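 active = activation above the mean of all tested compounds plus 3 SD, computed per campaign excluding outliers beyond control limits, cut at about 13% in these data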
Pemphigus Ab inh – human desmoglein-3 autoantibody binding inhibition; binding (percent of control), % at 10 µM; 0.48% of 310,000 active; DSG3-coupled beads, scFv-anti-DSG3-GFP binding, flow cytometry; stronger effect = lower value; P32926; AID 588358;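 active = binding more than 3 SD below its plate's average and above zero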;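 note: hits lower antibody fragment binding to DSG3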
ADAM17 inh – ADAM17 inhibition, QFRET primary screen | P78536 | recombinant ADAM17, EDANS/DABCYL FRET peptide cleavage | inhibition, % at 6.95 µM | 0.83% of 370,000 active | AID 720648;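 active = inhibition above the mean of compounds lying between control limits plus 3 SD, set per campaign, cut at about 8.5% in these data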;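 note: 0% = DMSO-only wells as the low control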
Target sequence (P78536 215-824 limits assumed): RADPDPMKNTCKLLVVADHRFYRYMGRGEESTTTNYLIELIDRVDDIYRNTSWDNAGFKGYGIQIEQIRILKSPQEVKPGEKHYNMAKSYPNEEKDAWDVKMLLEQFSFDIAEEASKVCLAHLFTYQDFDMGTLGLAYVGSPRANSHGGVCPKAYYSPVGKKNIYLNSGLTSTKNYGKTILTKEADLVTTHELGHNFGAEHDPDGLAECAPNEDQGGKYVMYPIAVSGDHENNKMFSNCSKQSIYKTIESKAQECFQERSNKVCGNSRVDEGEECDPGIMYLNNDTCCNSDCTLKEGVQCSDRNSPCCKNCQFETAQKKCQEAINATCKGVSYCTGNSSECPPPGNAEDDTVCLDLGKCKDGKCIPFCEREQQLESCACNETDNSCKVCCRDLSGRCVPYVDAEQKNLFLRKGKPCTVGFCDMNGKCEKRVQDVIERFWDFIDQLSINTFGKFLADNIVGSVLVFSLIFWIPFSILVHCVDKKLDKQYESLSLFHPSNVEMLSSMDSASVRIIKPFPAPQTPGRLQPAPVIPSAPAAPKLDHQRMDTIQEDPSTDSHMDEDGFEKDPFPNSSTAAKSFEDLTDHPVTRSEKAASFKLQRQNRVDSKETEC
rCAG binder conf – r(CAG) RNA repeat binding, confirmation. shares compounds with rCAG RNA binder. TO-PRO-1 dye displacement fluorescence. inhibition, % at 3 µM. 70% of 4,300 active. AID 652065;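 active = inhibition above a per-plate cutoff, the mean inhibition of sample wells plus 3 SD, cut at about 35% in these data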;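 note: loss of TO-PRO-1 fluorescence as compound displaces dye from 1x1 AA loop RNA; 0% = DMSO only wells and 100% = 100 µM mitoxantrone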
dCAG dye counter – disrupts DNA CAG TO-PRO-1 complex, flagging rCAG hits | shares compounds with rCAG RNA binder | d(CAG) DNA oligo TO-PRO-1 dye displacement, fluorescence | inhibition, % at 3 µM | 94% of 4,300 active;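 active = inhibition above its plate's cutoff, the mean test-well inhibition plus 3 SD, cut at about 4.8% in these data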;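 note: 0% = DNA dye mix with DMSO and 100% = 100 µM mitoxantrone; hits displace the dye from DNA and so lower well fluorescence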
KLK7 act conf – proKLK7 activation, confirmation. shares compounds with KLK7 zymogen act. purified proKLK7, EDANS-DABCYL substrate fluorescence; scaled: vehicle 0, mature enzyme 100. activation, % at 7 µM. 68% of 3,200 active;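 active = activation, as change over the incubation, above the mean of all tested compounds plus 3 SD, cut at about 13% in these data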
EDANS interfere – fluorescence interference counter-screen for KLK7 activators. EDANS-DABCYL substrate fluorescence interference, no enzyme, 4 h; solvent 0%, active enzyme control 100%. activation, % at 7 µM. shares compounds with KLK7 zymogen act. 80% of 3,200 active;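 active = activation above the all-compound mean plus 3 SD, ignoring values outside control-based bounds, cut at about 4.8% in these data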;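 note: value is the 4 h activation minus the activation read at time zero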
ADAM10 confirm – confirmation of inhibitors of human ADAM10; inhibition, % at 6.95 µM; ADAM10 QFRET peptide cleavage, EDANS fluorescence; shares compounds with ADAM10 inh; 1% of 2,100 active;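 active = inhibition above about 20% chosen separately for each screening run, limit read from the data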;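 note: 0% = DMSO wells and 100% = marimastat wells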
ADAM17 counter – counter-screen for ADAM10 exosite inhibitors: inhibitors of human ADAM17; shares compounds with ADAM10 inh; ADAM17 QFRET peptide cleavage, EDANS fluorescence; inhibition, % at 6.95 µM; 0.5% of 2,100 active; AID 743214;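 active = mean triplicate inhibition above the solvent-only control wells' mean plus 3 SD, cut at about 12% in these data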;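 note: 0% = DMSO wells and 100% = marimastat wells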
ADAM10 counter – inhibits human ADAM10 in ADAM17 exosite counter-screen. shares compounds with ADAM17 inh. recombinant ADAM10, EDANS/DABCYL FRET peptide cleavage, 3 h. inhibition, % at 6.95 µM. 47% of 2,900 active;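 active = mean inhibition over the triplicate runs exceeds the activity threshold set in the earlier primary screen, cut at about 20% in these data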;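 note: 0% = DMSO wells and 100% = marimastat wells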
ADAM17 confirm – confirmation of inhibitors of human ADAM17 | recombinant ADAM17, EDANS/DABCYL QFRET peptide cleavage | inhibition, % at 6.95 µM | shares compounds with ADAM17 inh | 65% of 2,900 active | AID 743257;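 active = mean inhibition across replicates above the hit cutoff set in the primary screen, cut at about 8.5% in these data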;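 note: 0% = DMSO wells and 100% = marimastat wells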
Active calls of the source: *; i = inactive; nt = no result given. Most compounds without a hit are left out; they make up all but 4.7% or so of the library.

SMILES	MPTP block	ADAM10 inh	rCAG RNA binder	KLK7 zymogen act	Pemphigus Ab inh	ADAM17 inh	rCAG binder conf	dCAG dye counter	KLK7 act conf	EDANS interfere	ADAM10 counter	ADAM17 confirm	others
CCN1C(=O)C2(Nc3ccccc3-c3nc4ccccc4n32)c2cc(OC)ccc21 (centres undefined)	0.6	-9.5	2.8	0.6	nt	-2.0	nt	nt	nt	nt	nt	nt
Nc1c2c(nc3ccccc13)N(c1ccccc1)CC2	-3.5	i	5.1	69.7*	100.9	-470.2	nt	nt	19.6*	21.0*	nt	nt
COc1ccc(CCN2C(=O)c3[nH]nc(-c4ccccc4O)c3C2c2cccc(O)c2)cc1OC (centres undefined)	1.2	29.5*	7.4	-0.3	100.7	9.1*	nt	nt	nt	nt	33.3*	14.3*	ADAM10 confirm=-0.3;ADAM17 counter=0.1
Cc1oc2c(cc(NS(=O)(=O)c3cccs3)c3ccccc32)c1C(=O)OC(C)C	0.5	23.6*	37.4*	0.3	100.9	9.7*	31.5	9.5*	nt	nt	37.7*	14.4*	ADAM10 confirm=6.2;ADAM17 counter=2.5
N#Cc1nc(COc2ccc(Cl)cc2)oc1N1CCN(Cc2ccccc2)CC1	-1.9	21.9*	0.6	0.8	93.1	8.6*	nt	nt	nt	nt	25.8*	16.4*	ADAM10 confirm=1.5;ADAM17 counter=1.3
N#Cc1c(-c2ccccc2)nc(SCC(=O)NC2CCCCC2)[nH]c1=O	-0.7	-5.5	30.6	-0.6	100.0	-2.0	nt	nt	nt	nt	nt	nt
COc1cccc(C2c3[nH]c4ccccc4c3C[C@H]3C(=O)N(c4ccccc4C(=O)N4CCC[C@H]4C(=O)O)C(=O)N23)c1 (some centres undefined)	1.6	-36.5	31.2	0.3	99.1	-11.4	nt	nt	nt	nt	nt	nt
COc1cccc(CN2C(=O)c3cccc(N)c3C2=O)c1	0.0	-303.9	-4.1	14.6*	91.8	-100.7	nt	nt	76.0*	79.2*	nt	nt
CC1(C(=O)NS(=O)(=O)c2cccc(Cl)c2)CCN1C(=O)Cc1ccc(-c2ccccc2)cc1 (centres undefined)	2.7	3.0	73.6*	0.0	nt	9.0*	68.4*	29.4*	nt	nt	7.8	5.5
Cc1cccc(NS(=O)(=O)c2ccc3[nH]c(=O)cc(C(=O)OC(C)C(=O)Nc4ccc([N+](=O)[O-])cc4)c3c2)c1 (centres undefined)	2.9	25.4*	46.0*	-3.5	97.0	15.4*	36.3*	16.9*	nt	nt	4.5	11.6*	ADAM10 confirm=9.5;ADAM17 counter=4.4
Cc1ccc(S(=O)(=O)/N=C2\C=C(Nc3ccc(O)cc3)C(=O)c3ccccc32)cc1	10.1	nt	nt	nt	94.4	nt	nt	nt	nt	nt	nt	nt
COc1ccc(-n2c(SCC(=O)Nc3ccc(S(=O)(=O)Nc4cc(C)nc(C)n4)cc3)nnc2-c2ccco2)cc1	nt	-11.5	34.2	-0.2	nt	-1.2	nt	nt	nt	nt	nt	nt
Cc1ccc(S(=O)(=O)/N=C2/NC(=O)/C(=C/c3cc([N+](=O)[O-])ccc3O)S2)cc1	-0.6	12.8	88.0*	0.5	110.8	8.6*	66.9*	24.6*	nt	nt	-2.2	1.1
CC1(C)CC(=O)c2cc(OCC(=O)NCCN3CCCc4ccccc43)ccc2O1	-2.4	-472.4	-1.1	17.9*	103.5	-158.2	nt	nt	43.4*	39.3*	nt	nt
COc1ccc(-c2n[nH]c(C)c2-c2cscn2)c(O)c1	0.1	-4.6	-3.4	-0.6	99.0	-1.2	nt	nt	nt	nt	nt	nt
CC(=O)Nc1ccc2c(c1)[nH]c(=O)c1ccccc12	-1.1	-491.5	0.6	4.6	93.4	-127.0	nt	nt	nt	nt	nt	nt
CCOC(=O)c1[nH]c2cc(OC)c(OC)cc2c1NC(=O)CCN1CCSCC1	2.4	i	-2.0	15.8*	nt	-246.4	nt	nt	11.9	8.7*	nt	nt
Cc1ccc(-n2c(SCc3cccc(F)c3)nnc2-c2cccc(C)c2)cc1	nt	0.1	0.2	-0.5	nt	3.6	nt	nt	nt	nt	nt	nt
COc1cc(/C=C2\SC(=S)N(Nc3ncc(C(F)(F)F)cc3Cl)C2=O)ccc1O	15.5	34.4*	52.6*	2.8	92.4	12.1*	62.7*	32.4*	nt	nt	34.6*	18.7*	ADAM10 confirm=4.4;ADAM17 counter=1.2
COCCOc1ccc(C(F)(F)F)cc1NC(=O)COC(=O)c1cc([N+](=O)[O-])ccc1N1CCOCC1	-0.1	22.0*	8.3	0.8	103.3	8.9*	nt	nt	nt	nt	17.1	8.9*	ADAM10 confirm=2.4;ADAM17 counter=-0.1
COc1ccc(-n2c(SCC(=O)NNC(=S)Nc3ccccc3)nc3ccccc3c2=O)cc1	nt	25.5*	49.6*	-0.4	nt	12.3*	43.2*	16.4*	nt	nt	12.3	8.6*	ADAM10 confirm=2.2;ADAM17 counter=-0.1
Cc1cccn2c(=O)c3cc(C(=O)NC(C)C)c(=N)n(Cc4ccncc4)c3nc12	-1.1	i	5.2	116.4*	103.6	i	nt	nt	32.2*	36.7*	nt	nt
COC(=O)CSc1nc(SCc2ccccc2Cl)nc2c1CCCC2	-5.0	1.7	2.2	0.7	108.0	-0.7	nt	nt	nt	nt	nt	nt
Nc1[nH]c(C(=O)c2ccccc2)c(-c2ccccc2C(F)(F)F)c1C(=O)NCc1cccc2ccccc12	2.9	-1.0	6.5	0.2	nt	-0.9	nt	nt	nt	nt	nt	nt
CCOC(=O)c1cc2c(=O)n3ccccc3nc2n(CCCOC)c1=NC(C)=O	-0.6	i	-4.2	61.9*	101.4	i	nt	nt	7.0	7.2*	nt	nt
c1ccc(C2Nc3ccccc3-c3nc4ccccc4n32)nc1 (centres undefined)	0.7	i	2.6	36.3*	nt	-396.6	nt	nt	14.2*	16.4*	nt	nt
Cc1ccc(NC(=O)c2cc3c(s2)CCCC3)cc1S(=O)(=O)Nc1ccccc1Cl	41.0	24.5*	47.4*	-3.0	102.3	15.9*	38.3*	12.7*	nt	nt	22.4*	15.4*	ADAM10 confirm=52.0*;ADAM17 counter=14.6*
CN=c1scc(-c2ccccc2F)n1/N=C/c1ccc[nH]1	2.5	-8.8	10.5	-1.7	120.7	-1.0	nt	nt	nt	nt	nt	nt

Screens from PubChem.
